Results taken from PubChem BioAssay AID1063 (University of Pittsburgh Molecular Library Screening Center, 2008).
Among all 200,000 compounds or so, about 18,000 (9%) were called active. Rule as the data show it: active = inhibition above about 50%; inactive = the rest. Many of the other results were omitted from the sample, so actives are more common in it than they were.

Experiment: antileishmanial activity against promastigotes – primary screen (AID 1063);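 also: promastigotes grown with compound for 44 hours at 28 °C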
Details: Leishmania major promastigotes, resazurin fluorescence viability; at 10 µM; hits give high values

Compound | inhibition
Cc1cc(C)cc(NC(=S)NCc2ccc(F)cc2)c1 | 16.7% (inactive)
S=C(NCc1ccc(Cl)cc1)NC12CC3CC(CC(C3)C1)C2 | 36.3% (inactive)
Cc1cc(C(=O)N/N=C/c2cc([N+](=O)[O-])cc(C)c2O)n[nH]1 | 80.3% (active)
CN(C)c1ccc(C=NCCc2ccc(S(N)(=O)=O)cc2)cc1 | 3.91% (inactive)
NS(=O)(=O)c1cccc(NC(=O)COC(=O)/C=C/c2ccco2)c1 | -5.99% (inactive)
CN(C)S(=O)(=O)c1cccc(NC(=S)N/N=C/C(=O)c2ccccc2)c1 | 2.84% (inactive)
COC(=O)c1ccc(N(CC(=O)NC2CCCC2)C(=O)CNC(=O)c2ccco2)cc1 | -5.36% (inactive)
Cc1nn(CCOc2ccc(Br)cc2)c(C)c1[N+](=O)[O-] | -0.48% (inactive)
COc1ccc(Br)cc1/C=N/NC(=O)c1cccc(S(=O)(=O)N2CCOCC2)c1 | 14.1% (inactive)
Cn1c(=O)c2c(nc(SCC(=O)Nc3ccccc3N3CCCCC3)n2C)n(C)c1=O | 31% (inactive)
CS(=O)(=O)N(CC(=O)N/N=C/c1ccccn1)c1ccc(Oc2ccccc2)cc1 | 32.9% (inactive)
Cc1ccc(CNC(=O)CC2Sc3ccccc3NC2=O)cc1 (stereo not given) | -7.06% (inactive)
CN1CCN(/N=C/c2ccc(-c3ccc([N+](=O)[O-])cc3)o2)CC1 | -3.39% (inactive)
Cc1ccc(-n2c(SCC(=O)NCc3ccc4c(c3)OCO4)nnc2-c2cccnc2)c(C)c1 | 7.56% (inactive)
Brc1ccc(CSc2ccc(-c3ccco3)nn2)cc1 | 2% (inactive)
CC(CCc1ccccc1)NCC(O)c1cccc([N+](=O)[O-])c1 (stereo not given) | 59.5% (active)
CCOC(=O)C1CCN(CCC(=O)Nc2cccc(C)c2)CC1 | 92.7% (active)
Cc1nc(N2CCOCC2)c2c(C)c(C(=O)Nc3ccc(C(F)(F)F)cc3)sc2n1 | 58.7% (active)
CCOC(=O)c1cccc(NC(=O)CCOc2ccccc2)c1 | 9.18% (inactive)
Cc1cccc(C)c1NC(=O)CNC(=O)Cc1ccc(Br)cc1 | -3.9% (inactive)
O=C(c1cccc(S(=O)(=O)N2CCCC2)c1)N(Cc1ccco1)C1CCS(=O)(=O)C1 (stereo not given) | -2.42% (inactive)
COc1ccc(C(CCNCc2ccccc2F)c2ccc(F)cc2)cc1 (stereo not given) | 78.9% (active)
CC1=C(C(=O)Nc2cc(C)ccn2)C(c2cnn(C)c2)C2=C(CC(c3ccccc3)CC2=O)N1 (stereo not given) | 1% (inactive)
COc1ccccc1-c1nnc(NC(=O)c2ccc3ncsc3c2)o1 | 80.7% (active)

Compound | inhibition
CCOc1ccc(C(=O)NC(=S)Nc2ccc(NC(=O)C(C)C)cc2)cc1[N+](=O)[O-] | -7.33% (inactive)
O=C(Nc1ccc2ccccc2c1)/C(=C\c1ccc2c(c1)OCO2)NC(=O)c1ccco1 | 1.7% (inactive)
O=C(NCC(=O)N(CC1CCCO1)C(C(=O)NC1CCCCC1)c1ccccc1)c1ccco1 (stereo not given) | -4.69% (inactive)
Cc1nn(-c2ccc([N+](=O)[O-])cc2)c(N)c1-c1ccccc1 | -4.1% (inactive)
CCOC(=O)C1CCN(C(=O)C2CCN(S(=O)(=O)c3c(C)noc3C)CC2)CC1 | -2.98% (inactive)
CC(C)OCCCNC(=O)c1cc(Sc2ccc(F)cc2)nc2ccccc12 | 50.2% (active)
CS(=O)(=O)N1CCC(C(=O)N2CCN(c3ccccc3)CC2)CC1 | -3.18% (inactive)
c1cncc(-c2nnc3n2C2(CCCCC2)Cc2ccccc2-3)c1 | -0.67% (inactive)
Cn1nnnc1SCC(=O)NNC(=O)c1ccc(Br)cc1 | -7.24% (inactive)
Cc1ccccc1NC(=O)Cn1c(=O)n(CC2CCCO2)c(=O)c2ccccc21 (stereo not given) | -7.76% (inactive)
Cc1cc(C)n2nc(SCC(=O)NC(=O)NCc3ccco3)nc2n1 | -4.34% (inactive)
O=C(COc1ccccc1F)NNC(=O)c1ccc(N2CCCCC2)c([N+](=O)[O-])c1 | -1.27% (inactive)
CCOC(=O)c1oc2c(CN3CCN(CCO)CC3)c(O)c(CC)cc2c(=O)c1-c1nc2ccccc2s1 | -5.26% (inactive)
O=C(CN1C(=O)NC2(CCCCCC2)C1=O)NC1CC1 | -1.36% (inactive)
CCN(CC(=O)Nc1ccc(Cl)c(S(=O)(=O)N(C)C)c1)Cc1nc2ccccc2c(=O)[nH]1 | -6.29% (inactive)
O=C(N/N=C/c1ccc([N+](=O)[O-])o1)c1cn(-c2ccccc2)nc1-c1ccc(F)cc1 | 63.2% (active)
CCOC(=O)N1CCN(C(=O)c2cc3c(-c4ccc(Cl)cc4)nn(C)c3s2)CC1 | 10.6% (inactive)
CCNC(=O)CC1C(=O)N(c2ccc(F)cc2)C(=O)N1CCc1sccc1C (stereo not given) | -7.58% (inactive)
S=c1[nH]nc(/C=C/c2ccccc2)o1 | -11.6% (inactive)
Cc1ccccc1-c1n[nH]c(=S)n1/N=C/c1ccc(-c2ccccc2Br)o1 | 23% (inactive)
O=C(C(Cl)Cl)N1CCN(c2ccccn2)CC1 | 64.4% (active)
O=C(/C=C/c1ccco1)Nc1cccc(-c2nc3ccccc3[nH]2)c1 | 28.8% (inactive)
CN(C)S(=O)(=O)c1cccc(NC(=O)COC(=O)C2(c3ccccc3F)CCCC2)c1 | 28.6% (inactive)
CC1Cc2ccccc2N1C1=CC(=O)CC(C)(C)C1 (stereo not given) | 7.71% (inactive)

Compound | inhibition
O=S(=O)(Nc1ccc2cn[nH]c2c1)c1ccccc1 | 6.15% (inactive)
N#C/C(=C(\O)C(F)(F)F)c1nnc2n1CCCCC2 | -2.09% (inactive)
CCOc1ccc(-n2c(SCC(=O)NC3CCS(=O)(=O)C3)nnc2-c2cccnc2)cc1 (stereo not given) | -3.53% (inactive)
O=C(NCCCN1CCOCC1)c1cc(-c2ccc(Cl)cc2)on1 | 59.5% (active)
CC(NC(=O)c1cc(-c2ccccc2)on1)c1ccccc1 (stereo not given) | -7.18% (inactive)
COC(=O)COc1ccc(C2NC(=O)NC(C)=C2C(=O)NCc2ccccc2)cc1OC (stereo not given) | -7.17% (inactive)
CN(CC(=O)Nc1ccccc1[N+](=O)[O-])Cc1ccc(Br)cc1 | 5.69% (inactive)
CCc1ccc(OCC(=O)OCC(=O)c2c(N)n(C)c(=O)n(C)c2=O)cc1 | -8.87% (inactive)
O=C(O)CCN(Cc1ccccc1)S(=O)(=O)c1c(Cl)cccc1Cl | -2.19% (inactive)
CC(C)N(C)C(=O)CCc1nnc(CCc2c[nH]c3ccccc23)o1 | -3.38% (inactive)
NC(=O)N1CCc2ccccc21 | -6.03% (inactive)
COc1cc(NC(=O)COc2ccccc2Cl)ccc1NC(=O)C(C)C | 1.32% (inactive)
COc1ccc(NC(=O)COc2ccc(C(=O)OCC(=O)N(C)C3CCS(=O)(=O)C3)cc2OC)cc1 (stereo not given) | 2.14% (inactive)
O=C(O)Cc1ccc(NCc2ccccc2Cl)cc1 | -1.01% (inactive)
CC(C)(C)c1cnnn1-c1ccc([N+](=O)[O-])cc1 | -0.24% (inactive)
Cc1ccc(N2C(=O)SC(N(CC(=O)O)c3ccc(C)cc3)C2=O)cc1 (stereo not given) | -0.34% (inactive)
O=C(Nc1ccc(N2CCOCC2)cc1)c1ccc2c(c1)OCO2 | -0.26% (inactive)
O=C(/C=C/c1cn(-c2ccccc2)nc1-c1ccc2c(c1)OCCO2)NCCCN1CCOCC1 | 41.1% (inactive)
O=S(=O)(NCCc1ccc(F)cc1)c1cccc2cccnc12 | -0.53% (inactive)
CCn1nc(C)c(CN2CCN(Cc3ccc(OC)c(C)c3C)C(CCO)C2)c1C (stereo not given) | 5.83% (inactive)
COc1ccc(CC(=O)NCc2nnc(SCC(=O)Nc3ncc(C)s3)n2C)cc1 | -4.95% (inactive)
CC(=O)C1(C)N(O)C(C)(C)C(c2cccs2)=[N+]1[O-] (stereo not given) | -4.97% (inactive)
CCN1CCCC1CNc1ncnc2c1[nH]c1ccc(F)cc12 (stereo not given) | 78.6% (active)
Cc1ccc(C(=O)NC(=S)Nc2ccc(N3CCOCC3)cc2)cc1 | -0.73% (inactive)

Compound | inhibition
Cc1ccc(S(=O)(=O)N(C)CC(=O)OCC(=O)N2CC(=O)Nc3ccccc32)cc1 | 0.63% (inactive)
CCOC(=O)N1CCN(C(=O)C2CCN(Cc3ccc(OC)cc3OC)CC2)CC1 | 53.4% (active)
O=C(Cc1ccccc1Cl)N1CCN(c2ccccn2)CC1 | -2.27% (inactive)
CN(C)CC(C)(C)CNC(=O)c1cc(Br)cc(Br)c1O | -1.61% (inactive)
CC(NC(=S)Nc1ccc(S(N)(=O)=O)cc1)c1ccc2c(c1)OCO2 (stereo not given) | 70% (active)
CCCCOc1ccc(CSC(=N)N)cc1[N+](=O)[O-] | 100% (active)
COc1ccc(C(=O)CSc2nc(C)cc(C)n2)cc1[N+](=O)[O-] | 16% (inactive)
OCCC1CN(Cc2cccc(OC3CCCC3)c2)CCN1Cc1ccsc1 (stereo not given) | 80.5% (active)
CN(CC(=O)NCCc1ccccn1)S(=O)(=O)c1ccc(Cl)cc1 | 6.18% (inactive)
N#Cc1nc(Cc2ccccc2)oc1NCCc1ccccc1 | 0.9% (inactive)
Cc1ccc(C(=O)NCC2CCCO2)o1 (stereo not given) | -4.63% (inactive)
COC(=O)C(C)N=Cc1ccccc1 (stereo not given) | -2.89% (inactive)
COc1ccc(/C=C(\NC(=O)c2ccc(OC)c(OC)c2)C(=O)NCCc2c[nH]c3ccccc23)cc1 | 16% (inactive)
Cc1cc(NC(C)C)n2c(nc3ccccc32)c1C#N | 0.11% (inactive)
Cn1nc(-c2ccccc2)c(-c2nc(-c3ccc(Cl)cc3)no2)c1Cl | -4.1% (inactive)
Cc1c(CCOC(=O)CC23CC4CC(CC(C)(C4)C2)C3)sc[n+]1Cc1ccc([N+](=O)[O-])cc1 | 87.9% (active)
CC(C)c1ccc(/C=C/C(=O)NNC(=O)c2cccnc2)cc1 | -0.93% (inactive)
COc1ccc(O)c(C=Nc2cc(C)on2)c1 | -9.53% (inactive)
COc1ccc(Nc2nc(Cl)nc(NCc3ccco3)n2)cc1 | 0.84% (inactive)
Cc1ccc(/C=C(\C#N)C(=O)Nc2cccc3ncccc23)o1 | 55.2% (active)
CCCCCCCC1(C)NC(=O)N(CC(=O)Nc2cc(C)on2)C1=O (stereo not given) | 20.5% (inactive)
CN1CC(c2ccccc2)C2(COc3ccccc3C2=O)C12C(=O)Nc1ccccc12 (stereo not given) | 62.6% (active)
Cc1ccc(S(=O)(=O)Cc2cc(-c3ccc(Cl)cc3)no2)cc1 | -0.46% (inactive)
